Source: PubChem BioAssay
3T3 cytotox = NIH 3T3 cell cytotoxicity | NIH 3T3 viability, CellTiter-Glo ATP luminescence, 48-72 h | Potency, µM (highest dose often 96.7 µM), inactives show at the highest dose activity change, negative = cytotoxicity, usual class: inhibitors | 94,000 tested, 4.3% active | AID 1345082; note: nearly all actives have a fitted effect of over 55% in size
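First NIH 3T3 cells are plated at 400 cells/well; next compound is pinned in; then plates incubate 48 or 72 hr at 37 °C; finally CellTiter-Glo is added and luminescence read after 10 min.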
HEK cytotox = HEK 293 cell cytotoxicity. HEK 293 viability, ATP luminescence (CellTiter-Glo), 48-72 h. Potency, µM (doses to about 115 µM), for inactives: at the top dose activity change, negative = cytotoxicity, actives largely listed as inhibitors. 94,000 tested, 6.6% active. AID 1345083; note: nearly all actives have a fitted effect of over 60% in size
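HEK 293 cells at 250 cells/well were exposed to compounds by pintool transfer for 48 or 72 hr at 37 degree Celsius, 5% CO2. Viability was read as ATP-coupled luminescence with CellTiter-Glo after 10 min at room temperature.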
hNpr1 antagonist = human Npr1 receptor antagonism; 76,000 tested, 1.6% active; HEK293 hNpr1 GloSensor cGMP, ANP-stimulated luminescence; Potency, µM (highest dose often 46.3 µM), without a hit: at the highest dose activity change, negative = inhibition, actives largely listed as inhibitors; calls by dose curve; note: nearly all actives have a fitted effect of over 60% in size
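HEK293 cells stably expressing human Npr1 and cGMP GloSensor pGS-40F, loaded 2 h with 2% GloSensor reagent, given compound 30 min at room temperature. Luminescence read before and 20 min after 0.1 nM hNppA.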
FLuc inh = inhibitors of firefly (Photinus pyralis) luciferase; P08659; purified P. pyralis luciferase, luminescence, biochemical; Potency, µM (doses to about 115 µM), actives largely listed as inhibitors; 76,000 tested, 2.5% active; AID 1347043; note: nearly all actives have a fitted effect of over 65% in size
Target sequence (P08659 whole entry, looked up): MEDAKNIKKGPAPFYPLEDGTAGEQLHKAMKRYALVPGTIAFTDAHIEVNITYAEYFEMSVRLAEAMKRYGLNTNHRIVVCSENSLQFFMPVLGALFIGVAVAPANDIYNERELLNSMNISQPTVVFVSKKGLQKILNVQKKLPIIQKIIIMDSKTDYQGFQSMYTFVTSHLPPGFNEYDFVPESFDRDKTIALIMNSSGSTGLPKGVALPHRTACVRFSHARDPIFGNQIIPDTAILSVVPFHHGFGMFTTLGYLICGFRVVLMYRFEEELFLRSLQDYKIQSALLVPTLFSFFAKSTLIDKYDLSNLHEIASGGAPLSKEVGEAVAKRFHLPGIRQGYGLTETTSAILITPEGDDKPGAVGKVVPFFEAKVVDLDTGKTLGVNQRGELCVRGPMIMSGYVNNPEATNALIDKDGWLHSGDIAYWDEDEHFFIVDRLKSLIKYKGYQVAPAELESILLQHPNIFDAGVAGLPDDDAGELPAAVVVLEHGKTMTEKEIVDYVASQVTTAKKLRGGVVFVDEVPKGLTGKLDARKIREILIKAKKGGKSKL
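Biochemical qHTS: compound (6-point titration) added to 10uM D-luciferin plus 10uM ATP in Tris acetate pH 7.5 buffer with Mg, Tween-20 and BSA, then purified enzyme at 10nM; light output imaged.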
Starred values were filed as active, the others as inactive; i = inactive; u = inconclusive; x = no result given; ! = not active in a repeat; [ ] = another dose, or the depositor's remark. Hits are enriched below; roughly 11% of the tested compounds scored in any of these assays. Unless noted, calls come from the whole dose curve; as a rule, active = well fitted curve in the direction sought with a large enough effect; inconclusive = small, poorly fitted or top-dose-only effect, or another doubt; inactive = no such curve, though single readings can be large; an effect the other way counts as inactive or inconclusive. % is set by controls: 0 for no effect and ±100 for the full control effect; potency is the fitted concentration of half-maximal effect.

SMILES	3T3 cytotox	HEK cytotox	hNpr1 antagonist	FLuc inh
CC1=C[C@@H](CNC(=O)CC(C)(C)CC(=O)O)[C@H](C(C)C)C[C@H]1Cc1nc2ccc(F)cc2[nH]1	-1%	-4%	3%	i
CCc1ccc(C(=O)N2CCC(c3cc(-c4cccc(OC)c4)n[nH]3)CC2)cc1	u	45µM*	u	i
O=C(Nc1cccc(C(F)(F)F)c1)c1cnc2c(c1)N(C(=O)Cc1cccc(C(F)(F)F)c1)CCC2	u	25µM*	-24%	i
CN(C)C(=O)CNC(=O)c1cccc(-c2ccsc2)c1	-23%[138 µM]	-23%[172 µM]	x	x
COc1ccc(C(=O)N[C@@H]2CN(Cc3ccccc3)C[C@H]2CN(C)C)cc1F	20µM*	6.3µM*	x	x
COc1ccccc1-c1cc2c(ccn2CC2CCN([S+](C)(=O)[O-])CC2)c(N2CCOCC2)n1	u	u	-5%	i
Cc1cccc(CN2CCc3nc(C(=O)NCc4ccccc4)oc3CC2)c1	u	u	-27%[70.6 µM]	i
CC1(C(=O)NC2COC2)CN(Cc2ccccc2)Cc2ccc(Nc3ccccc3)nc21 (centres undefined)	40µM*	89µM*	-2%[70.6 µM]	i
CCN(CC)CC(=O)N1CCC(C(=O)Nc2ccc(-c3nc4ccccc4o3)cc2)CC1	22µM*	22µM*	1%	i
Cc1nn(-c2ccc(F)cc2)c(Oc2ccccc2F)c1CCC(=O)NC(C)C	u	u	-25%	i
Cc1cccc(-c2cnc3[nH]cc(CC(N)=O)c3c2)c1	u	u	-26%[70.6 µM]	i
O=C(c1cc2n(n1)CC(c1ccc(Br)cc1)OC2)N1CCOCC1 (centres undefined)	40µM*	28µM*	-11%	i
COc1ccc(OC)c(CN2CCNc3cc(Nc4ccccc4)ncc3C2)c1	35µM*	u	-27%[70.6 µM]	22µM*
CC(C)CNC(=O)N1CCc2nc(-c3ccccc3)[nH]c2C1	-29%	-22%	x	x
COC(=O)N1CC(N2C(=O)c3c(c(C)nn3-c3ccccc3)C2C)C1 (centres undefined)	u	-20%	x	x
CCOc1ccc(-c2cc3c(=O)n(CCNC(=O)c4ccoc4)ccn3n2)cc1	-25%	45µM*	-5%	20µM*
CC(=O)c1cccc(NC(=O)Cn2c(-c3ccc(F)cc3)nc(C)c(CCO)c2=O)c1	u	u	-6%	i
CCN1CC(C(=O)NCc2cccc(-c3ccccc3)c2)CCC1=O (centres undefined)	u	35µM*	u	i
CC(=O)c1ccc(-c2nc(C3CCOC3)no2)s1 (centres undefined)	-16%	-7%	1%	u
CC1(C)Cc2c(cnn2-c2ccc(F)cc2)C(NC(=O)c2cc(C3CC3)[nH]n2)C1 (centres undefined)	u	79µM*	-15%	i
O=C(O)CCC(=O)N[C@H]1CCN2C(=O)c3cc(/C=C/c4ccccc4)ccc3NC(=O)[C@H]12	-19%[174 µM]	-24%[172 µM]	-8%[70.6 µM]	u
CN1CCN(C(=O)c2ccc3nnc(-c4ccc([S+](C)(=O)[O-])cc4)n3c2)CC1	-13%	-12%	x	x
CC(C)N1C(=O)CO[C@H]2CCN(Cc3ccccc3)CC[C@@H]21	u	u	u	i
CN(Cc1ccc(F)cc1)c1ccc2ncc(Nc3ccc(CCO)cc3)n2n1	22µM*	u	-11%[70.6 µM]	i
Cc1ccccc1-c1[nH]nc2ncc(-c3cccc(O)c3)nc12	u	u	-19%[70.6 µM]	i
SMILES	3T3 cytotox	HEK cytotox	hNpr1 antagonist	FLuc inh
O=C(Cc1ccccc1)NC1CCCc2c1[nH]c1ccccc21 (centres undefined)	22µM*	u	-1%	i
Cc1ccc(C(=O)N(C)C2CCc3ccccc32)cc1 (centres undefined)	u	100µM*	-4%[70.6 µM]	u
O=S(=O)(Cc1ccccc1)N1CCC(Oc2ccc(-c3noc(C4CC4)n3)cc2)C1 (centres undefined)	u	40µM*	u	i
Cn1c2c(c3cc(F)ccc31)CN(C(=O)Nc1ccc(Cl)cc1)CC2	28µM*	u	-15%	25µM*
O=C1CCN(C(=O)C2CCN(S(=O)(=O)c3cccs3)CC2)CCCCCCN1	-8%	i	0%	i
O=C(NC1CCN(C(=O)c2ccc(-c3cncnc3)cc2)CC1)c1ccc(F)cc1	-26%	u	x	x
COCCCNC(=O)c1nc2cccnc2n(CCc2ccccc2)c1=O	-12%	-20%	x	x
CC(C)c1ccc(OCc2nnc(C(=O)N3CCC[C@@H]3C)n2-c2cccnc2)cc1	14µM*	u	-2%[70.6 µM]	i
CCN1c2cc(C(=O)Nc3ccc(F)c(F)c3)ccc2C(=O)N2CCCCCC21 (centres undefined)	u	u	-17%	i
CCc1nc2c(c(-c3ccc(Cl)cc3)n1)CCN(Cc1ccc(C(F)(F)F)cc1)CC2	-14%	50µM*	-1%	i
COC(=O)[C@@H]1Cc2c([nH]c3ccccc23)[C@H]2C[C@@H](NCc3cccnc3)C[C@@H](c3ccc(C(F)(F)F)cc3)N21	28µM*	u	2%	i
CSc1ccc(-c2cccc(CN3CCC(NC(=O)c4ccc(C)cc4)CC3)c2)cc1	-9%	-3%	x	x
Cc1noc(C)c1-c1cnc(NC(=O)c2ccc(Cl)cc2)c2c1CCO2	89µM*	-24%[172 µM]	2%[70.6 µM]	i
COC(=O)CN1Cc2cc(F)ccc2N(CC(O)COc2ccc(OC)cc2)CCC1=O (centres undefined)	u	-17%	x	x
COc1ccc(Nc2ccnc(N3CCCC(C(=O)N4CCN(C(C)=O)CC4)C3)n2)cc1 (centres undefined)	u	-14%	x	x
c1cnc2nc(-c3ccsc3)[nH]c2c1	u	126µM*!	3%[70.6 µM]	u
CCc1cc(N2CCC(NCCc3cccc(Cl)c3)CC2)nc(C)n1	40µM*	u	-3%	i
Cc1cc(C)n(CCC(=O)N2CCC(CC(=O)N(C)Cc3ccccc3)C2)n1 (centres undefined)	-13%	-2%	x	x
O=c1cc(-c2cccnc2)oc2c(NCc3ccc(F)cc3)nccc12	50µM*	-58%[172 µM]	-5%[70.6 µM]	i
Cc1ccc(C)c(S(=O)(=O)N2CCCCC2c2noc(COCC3CC3)n2)c1 (centres undefined)	u	u	-19%	i
Cc1nn(-c2ccc(C(C)C)cc2)c(C)c1[C@@H]1C=C[C@@H](NCc2cccc(Cl)c2)C1	13µM*	10µM*	u	45µM*
COc1ccccc1-c1ccc(CN2CCC(NC(=O)c3ccc(C(F)(F)F)cc3)C2)cc1 (centres undefined)	u	25µM*	x	x
CCc1cccc(NC(=O)Cn2c(-c3ccccc3)nc(C)c(CCO)c2=O)c1	u	u	-14%	i
Cc1cccc(CNC(=O)c2c(C)noc2-c2ccc3c(c2)OCO3)c1	-13%	u	-3%	i
CN1C(=O)C2(CCN(C(=O)c3cccc(Br)c3)C2)c2ccccc21 (centres undefined)	u	35µM*	-15%	i
COCC1CCCN(C(=O)c2cc(Cn3c(C)nc4ccccc43)[nH]n2)C1 (centres undefined)	-30%	-27%	-2%	i
COc1cccc(C(=O)N2CCCC(c3nn(-c4ccccn4)c(=O)[nH]3)C2)c1 (centres undefined)	-23%	2%	x	x
O=C1c2cnc(-c3ccc(CO)cc3)nc2OCCN1c1cccc(C(F)(F)F)c1	u	u	-23%[70.6 µM]	u
O=C(NCc1ccccc1)C1CCN(C(=O)c2ccc(-c3cncnc3)cc2)CC1	-27%	i	x	x
